Screens (PubChem BioAssay)
Shown are actives, neighbours in structure and some others; about 18% of the full set was active somewhere.
RORg inh = qHTS for inhibitors of ROR gamma transcriptional activity; Drosophila S2 Gal4-RORgamma UAS-luciferase reporter, 20 h; Potency, µM (series often up to 53.6 µM), for inactives: top-dose activity change, negative = inhibition, usual class: inhibitors; actives 5.4% (n = 310,000); AID 2551, 2010; note: potency is the fitted concentration of half-maximal effect; nearly all actives have a fitted effect of over 60% in size
Target sequence (P51450 whole entry, looked up, the tested form may be a part): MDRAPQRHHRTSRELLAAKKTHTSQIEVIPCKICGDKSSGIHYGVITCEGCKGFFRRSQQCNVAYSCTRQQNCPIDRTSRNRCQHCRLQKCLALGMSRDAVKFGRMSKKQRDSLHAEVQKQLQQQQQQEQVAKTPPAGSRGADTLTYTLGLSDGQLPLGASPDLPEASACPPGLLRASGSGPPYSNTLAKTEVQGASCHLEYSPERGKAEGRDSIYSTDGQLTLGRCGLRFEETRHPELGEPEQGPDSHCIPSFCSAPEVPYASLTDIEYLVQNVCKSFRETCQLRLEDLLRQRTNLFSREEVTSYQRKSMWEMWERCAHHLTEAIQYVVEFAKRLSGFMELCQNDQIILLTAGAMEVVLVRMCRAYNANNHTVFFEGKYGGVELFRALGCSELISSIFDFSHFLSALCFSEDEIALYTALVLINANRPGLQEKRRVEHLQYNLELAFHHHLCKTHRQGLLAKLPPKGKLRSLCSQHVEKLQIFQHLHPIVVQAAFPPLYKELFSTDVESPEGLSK
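Drosophila Schneider cells stably carrying a metallothionein-driven Gal4 DBD–ROR gamma fusion and a UAS-Photinus luciferase reporter were exposed to compound for 1 hr, then induced with copper sulfate (700 uM final) for 20 hr at ambient temperature before luminescence reading.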
Gal4-VP16 FLuc = VP16 counterscreen qHTS for inhibitors of ROR gamma transcriptional activity; Drosophila S2 Gal4-VP16 UAS-luciferase, luminescence, 20 h; Potency, µM (series often up to 53.6 µM), without a hit: top-dose activity, negative = inhibition, most hits filed as inhibitors; actives 3.5% (n = 310,000); AID 2546, 2010;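 note: Gal4-VP16 expression switched on by copper sulfate through the metallothionein promoter; potency is the fitted concentration of half-maximal effect; nearly all actives have a fitted effect of over 50% in size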
TDP1 cell noCPT = qHTS for Inhibitors of human tyrosyl-DNA phosphodiesterase 1 (TDP1): qHTS in cells in absence of CPT | DT40 Tdp1-/- hTDP1 cells, no CPT, ATP luminescence, 48 h | Potency, µM (doses to about 46.2 µM), inactives show top-dose activity change, negative = growth inhibition, actives largely listed as inhibitors | actives 15% (n = 420,000); note: potency is the fitted concentration of half-maximal effect; nearly all actives have a fitted effect of over 55% in size
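A cellular qHTS used chicken DT40 cells lacking endogenous Tdp1 but carrying stably transfected human TDP1. Compounds were applied without camptothecin, and cell growth kinetics were judged by ATP-dependent luminescence after ≥48 hr.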
LDHA block = qHTS assay for inhibitors of human lactate dehydrogenase; actives 0.15% (n = 480,000); purified LDHA, NADH/diaphorase-resazurin fluorescence; hits give low values; activity change, % (values are at about 110 or 230 µM); L-lactate dehydrogenase A chain (Homo sapiens), P00338; AID 1347041, 2019; in the data active = activity change below about -30%; inconclusive = mostly about -25% to -30%;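 note: plate controls were DMSO wells for no effect and wells without enzyme for full effect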
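Resorufin fluorescence (ex540/em590), read at 0 and 20 min after diaphorase/resazurin addition, reports the NADH left after a 5 min room-temperature reaction of 2 nM human LDH5 with 0.06 mM NADH and 0.2 mM pyruvate.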
IL-1B inflam inh = qHTS for Inhibitors of Inflammasome Signaling: IL-1-beta AlphaLISA Primary Screen. THP-1 LPS/ATP IL-1B secretion, AlphaLISA, 16 h; hits give low values. activity change, % at 57.5 µM. actives 4.7% (n = 360,000); in the data active = activity change below about -50%; inconclusive = mostly about -30% to -49%
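THP-1 cells pretreated 1 hr with compounds (up to 57.5 uM final), then stimulated with LPS (250 ng/mL final) plus ATP (1.25 mM final); secreted IL-1B measured by AlphaLISA after 16 hr, decreased signal indicating inhibition.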
DT40 TDP1 CPT = qHTS for Inhibitors of human tyrosyl-DNA phosphodiesterase 1 (TDP1): qHTS in cells in presence of CPT; actives 12% (n = 420,000); chicken DT40 Tdp1-/-;hTDP1 cells + 20 nM CPT, ATP luminescence, 48 h; Potency, µM (top dose mostly 46.2 µM), inactives show at the highest dose activity change, negative = growth inhibition, usual class: inhibitors; AID 686979, 2013; note: potency is the fitted concentration of half-maximal effect; nearly all actives have a fitted effect of over 55% in size
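Chicken DT40 Tdp1-/- cells complemented with human TDP1, 400 cells/well, exposed to compounds plus 20 nM camptothecin for at least 48 h at 37 C; viability read as ATP content by CellTiter-Glo luminescence.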
Active calls of the source: *; i = inactive; ? = inconclusive; / = no result shown. Unless noted, calls come from the whole dose curve; as a rule, active = well fitted curve in the direction sought with a large enough effect; inconclusive = small, poorly fitted or top-dose-only effect, or another doubt; inactive = no such curve, though single readings can be large; an effect the other way counts as inactive or inconclusive. Unless noted, % is set by controls: 0 for no effect and ±100 for the full control effect.

SMILES | RORg inh | Gal4-VP16 FLuc | TDP1 cell noCPT | LDHA block | IL-1B inflam inh | DT40 TDP1 CPT
Cc1ccccc1OCc1nc2c3c(ncn2n1)-c1ccccc1CC31CCCC1 | 37% | -1% | 15µM* | -6 | -3 | ?
O=C(Nc1ccc(C(F)(F)F)oc1=O)c1ccccc1 | / | / | / | 2 | / | /
Cc1cc(C)c(NC(=O)CCn2cnc3c2c(=O)n(C)c(=O)n3C)c(C)c1 | / | / | / | 6 | / | /
O=C(NC(C(=O)N/N=C/c1ccccc1)c1n[nH]c(=O)c2ccccc12)c1ccccc1 (stereo unspecified) | 23% | 0% | 0% | -6 | 7 | -5%
Cc1nnc(SCCn2c(N(C)Cc3ccccc3)nc3c2c(=O)n(C)c(=O)n3C)s1 | / | / | 11µM* | -5 | 7 | ?
COc1ccc(NC(=O)Cn2c(=O)oc3cc(Cl)ccc32)c(OC)c1 | 44% | -8% | 6.5µM* | 0 | 10 | ?
Cn1ccc2c(C(=O)N3CCC(C(N)=O)CC3)cccc21 | / | / | / | 0 | / | /
CN(C(=O)COC(=O)c1ccc(S(=O)(=O)N2CCOCC2)cc1)C1CCCCC1 | 2% | 5% | -3% | -1 | 5 | 0%
Cn1c(N)c(S(=O)(=O)N2CCN(Cc3ccccc3)CC2)c(=O)n(C)c1=O | 15% | 3% | -16% | -5 | 5 | 28%
CCC1=NN(C(=O)C(=O)NCCc2ccccc2)C(O)(C(F)(F)F)C1 (stereo unspecified) | 0.63µM* | 1.8µM* | -12% | -7 | 14 | 8%
O=C(Nc1ccc(F)c(Cl)c1)C1CCCN(c2ncnc3onc(-c4ccc(F)cc4)c23)C1 (stereo unspecified) | / | / | 15µM* | 6 | / | -80%
COC(=O)[C@]1(CC(C)C)N[C@H](c2ccc(-c3ccccc3)cc2)[C@@H]2C(=O)N(C)C(=O)[C@@H]21 | / | / | ? | 7 | -19 | ?
Cc1oc(-c2ccc(Cl)cc2)nc1CS(=O)CC(=O)NCCN1CCOCC1 (stereo unspecified) | / | / | / | 10 | / | /
Cc1ccc(CCNC(=O)c2cc3sccc3n2Cc2ccc(Cl)cc2)cc1 | / | / | -8% | 2 | / | -16%
COc1ccc(NC(=O)c2nc3ccccc3nc2N2CCCCC2)cc1 | / | / | / | 2 | / | /
O=C(O)c1ccc(CNC(=O)c2ccccc2C(F)(F)F)cc1 | / | / | / | -4 | / | /
Cc1ccc(-n2ncc3c2ncn2nc(-c4cccs4)nc32)c(C)c1 | / | / | / | -1 | / | /
CC(=O)c1ccc2c(c1)Nc1ccccc1S2 | 25% | 8% | ? | -8 | -15 | -13%
CC(NC(=O)CCc1ccsc1)C1CCCO1 (stereo unspecified) | / | / | / | -8 | / | /
Cc1ccc(NC(=O)CSc2nnc(Cc3ccccc3)n2-n2cccc2)c(C)c1 | / | / | / | 9 | / | /
COc1ccccc1N(C(=O)CCl)c1cn(C(C)=O)c2ccccc12 | ? | -8% | 4.6µM* | 0 | -60* | 4.6µM*
COc1ccc(O)c(/C=c2/sc3nc4cc(C)c(C)cc4n3c2=O)c1 | ? | ? | 16µM* | -9 | 15 | 16µM*
CC1CCCCC1NC(=S)NC1CC1 (stereo unspecified) | / | / | / | -2 | / | /
COc1ccc(-c2noc(CN3CCCCC3c3nccn3C)n2)cc1 (stereo unspecified) | 3.5µM* | ? | -7% | -4 | -21 | -12%
CCOC(=O)c1c(-c2ccccc2)oc2ccc(N(C(C)=O)S(=O)(=O)c3ccc(CC)cc3)cc12 | / | / | 5.8µM* | -3 | / | 16µM*
SMILES | RORg inh | Gal4-VP16 FLuc | TDP1 cell noCPT | LDHA block | IL-1B inflam inh | DT40 TDP1 CPT
O=C(CSc1nnc(C2CCCCC2)n1-c1ccccc1)NCc1ccco1 | 0% | 15% | 8.2µM* | -4 | -16 | ?
CCCCCCSc1cc(-c2nc3cc(C)ccn3c2NCCCC)ccc1OC | / | / | 16µM* | -1 | -87* | 13µM*
CC(/C=N/n1c(C2CCCCC2)n[nH]c1=S)=C\c1ccccc1 | 3.5µM* | 10µM* | ? | -1 | ? | ?
C/C=C/c1ccc(OCC(O)CNCCc2ccc(OC)cc2)c(OC)c1 (stereo unspecified) | -1% | 2% | ? | -15 | ? | ?
CC(C)(C)c1nc(C(C)(C)NC(=O)C2Cc3ccccc3O2)no1 (stereo unspecified) | / | / | / | -1 | / | /
COc1ccc(C(=O)Nc2cc3c4c(c2)CC(=O)N4CCC3)c(OC)c1 | / | / | ? | 5 | 15 | ?
CCc1ccccc1NC(=O)c1cc(S(=O)(=O)NC2CCCC2)ccc1F | / | / | 21µM* | -1 | / | ?
COc1cc(-c2nc3ccccn3c2Nc2ccccc2C)ccc1O | / | / | ? | 0 | / | ?
OC1CCC(NC(=S)Nc2ccc(SC(F)F)cc2)CC1 (stereo unspecified) | -28% | -2% | ? | -8 | -15 | ?
O=C(N/N=C/c1ccccc1Br)c1ccc(Br)s1 | / | / | / | 1 | / | /
CN(C)S(=O)(=O)c1ccc2oc(SCCOc3cccc(Br)c3)nc2c1 | / | / | / | -7 | / | /
O=C1COc2ccc(C(=O)COC(=O)c3cc(S(=O)(=O)N4CCOCC4)ccc3F)cc2N1 | / | / | -5% | -9 | -70* | 12%
CC(C)(C)c1ccc(OCCC(=O)Nc2cccc(S(=O)(=O)N3CCOCC3)c2)cc1 | / | / | ? | -1 | 15 | ?
CCOc1ccc(NC(=O)CC2C(=O)N(c3ccccc3)C(=O)N2CCc2sccc2C)cc1 (stereo unspecified) | / | / | 18µM* | -2 | / | 15µM*
COc1ccc(N=c2cc(-c3ccc(O)cc3)oc3ccccc23)cc1 | -10% | -12% | ? | -2 | -98* | ?
CSc1ccccc1C(=O)NCC(C)C | / | / | / | 0 | / | /
C/C(=C\C(=O)Nc1nccs1)c1ccccc1 | 8.9µM* | 11µM* | -11% | -9 | -9 | -16%
Cc1ccc(CNS(=O)(=O)c2cc(-c3cc(C(F)(F)F)on3)ccc2C)cc1 | / | / | / | 12 | / | /
Brc1cccc(CNCCCN2CCOCC2)c1 | 0% | -7% | ? | -1 | 32 | 23µM*
COc1ccccc1-c1noc(CSc2nc(C3CC3)n(-c3ccccc3)n2)n1 | / | / | / | 1 | / | /
O=c1c(-c2ccccc2)c(C(F)(F)F)oc2cc(O)ccc12 | / | / | / | 6 | / | /
